Compounds without any hit were thinned out: in the full panel of roughly 83,000, 20% have a hit.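 Each cell line was grown in a 96-well plate and treated with one concentration of compound for 48 hours. Values below 10 were considered active.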 Unmarked numbers belong to inactive results. Calls of active or inactive are those of the source.
Columns and labels:
Experiment in all cases: NCI-60 one-dose screen, 48 h (100 = growth as untreated, 0 = no growth, -100 = all killed)
Conditions in all cases: 10 µM unless noted
RPMI-8226 leukemia = system: RPMI-8226 leukemia
OVCAR-8 ovarian = system: OVCAR-8 ovarian
OVCAR-5 ovarian = system: OVCAR-5 ovarian
OVCAR-4 ovarian = system: OVCAR-4 ovarian
SK-OV-3 ovarian = system: SK-OV-3 ovarian
IGROV1 ovarian = system: IGROV1 ovarian
OVCAR-3 ovarian = system: OVCAR-3 ovarian
HS 578T breast = system: HS 578T breast
NCI/ADR-RES ovarian = system: NCI/ADR-RES ovarian
T-47D breast = system: T-47D breast
BT-549 breast = system: BT-549 breast
MDA-MB-435 melanoma = system: MDA-MB-435 melanoma
SW-620 colon = system: SW-620 colon
MCF7 breast = system: MCF7 breast
HCT-116 colon = system: HCT-116 colon
HCC-2998 colon = system: HCC-2998 colon
KM12 colon = system: KM12 colon

| SMILES | growth (RPMI-8226 leukemia) | growth (OVCAR-8 ovarian) | growth (OVCAR-5 ovarian) | growth (OVCAR-4 ovarian) | growth (SK-OV-3 ovarian) | growth (IGROV1 ovarian) | growth (OVCAR-3 ovarian) | growth (HS 578T breast) | growth (NCI/ADR-RES ovarian) | growth (T-47D breast) | growth (BT-549 breast) | growth (MDA-MB-435 melanoma) | growth (SW-620 colon) | growth (MCF7 breast) | growth (HCT-116 colon) | growth (HCC-2998 colon) | growth (KM12 colon) |
| --- | --- | --- | --- | --- | --- | --- | --- | --- | --- | --- | --- | --- | --- | --- | --- | --- | --- |
| Cc1c(C(=O)N[C@@H](Cc2ccccc2)C(=O)C(=O)NCCc2ccccc2)[nH]c2ccccc2c1=O | 89.8% | 98.6% | 102% | 94% | 107% | 95.3% | 105% | 105% | 100% | 101% | 124% | 101% | 105% | 92.3% | 106% | 100% | 103% |
| COCN1CCC2N(COC)CCC3N(COC)CCC1N23 (stereo not given) | 118% | 99% | 103% | 110% | 101% | 126% | 116% | 124% | 108% | 99.6% | 108% | 110% | 114% | 99.4% | 101% | 100% | 106% |
| COc1cc(Cn2ncc3ccc(NC(=O)c4cc5ccccc5oc4=N)cc32)cc(OC)c1OC | 51.7% | 86.8% | 58.3% | 86.6% | 79.4% | 46% | 38.8% | 90% | 50% | 39.6% | 43.6% | -16.1% (active) | 43.5% | 25% | 26.6% | 85% | 32.5% |
| CS(=O)c1cccc(-c2ccc3nc(N)n(-c4ccc(C(F)(F)F)cc4)c(=O)c3c2)c1 (stereo not given) | 97.4% | 96.3% | 100% | 100% | 102% | 102% | 101% | 88.4% | 103% | 77.1% | 99.4% | 105% | 103% | 104% | 100% | 106% | 98.5% |
| COc1ccc(C2c3ccc4ccccc4c3Oc3nc(C)[nH]c(=O)c32)cc1 (stereo not given) | 102% | 101% | 114% | 113% | 100% | 95.8% | 108% | 96.3% | 93.9% | 92.2% | 109% | 42.4% | 97.4% | 96.1% |  | 103% | 98.6% |
| Cc1cccc(NC(=O)N/C(N)=N/c2nc(C)c(C)s2)c1 | 28.8% | 58% | 82.3% | 76% | 65.6% | 47.5% | 39.8% | 43.9% | 25.3% | 40.1% | 70.3% | -28.5% (active) | 25.7% | 27% | 33.5% | 63.7% | 23.4% |
| Cc1ccccc1NC(=O)N/C(N)=N/c1nc(C)c(C)s1 | 6% (active) | 30.8% | 41.4% | 49.7% | 45.2% | 36.2% | -1.03% (active) | 23.6% | 9.02% (active) | 36.2% |  | -46.9% (active) | 25% | 21.4% | 21.7% | 22.1% | 35% |
| C#Cc1cccc(NC(=O)c2ccc(NC(=O)CCl)cc2)c1 | 2.29% [8.25 µM] (active) | -13.8% [8.25 µM] (active) | 40% [8.25 µM] | 17.1% [8.25 µM] | 77.3% [8.25 µM] | -55.5% [8.25 µM] (active) | -85.8% [8.25 µM] (active) | 38.2% [8.25 µM] | 11.1% [8.25 µM] | 19.1% [8.25 µM] | -44.8% [8.25 µM] (active) | -4.26% [8.25 µM] (active) | -75.5% [8.25 µM] (active) | 4.22% [8.25 µM] (active) |  | 92.8% [8.25 µM] | 37.9% [8.25 µM] |
| Cc1ccc(C2SCC(=O)N2Cc2ccccc2)cc1 (stereo not given) | 96.7% | 98.8% | 101% | 98.9% | 103% | 102% | 116% | 103% | 103% | 95.2% | 99% | 95.4% | 107% |  |  | 90.7% | 102% |
| CCCCN(CCCC)CC(C)(C)C(O)c1ccc(OC)c2ccccc12 (stereo not given) | 4.33% (active) | 74.2% | 57.6% | 56.7% | 79.1% | -13.4% (active) | -11.9% (active) | 55.7% | 49.3% | 52.9% | 57.1% | 59.3% | 33.4% | 45.5% |  | 51.9% | 45.1% |
| CC(=O)c1nc(Nc2ccc(C)cc2)sc1C | 96.2% | 95% | 97% | 110% | 97.8% | 86.9% | 97.5% | 90.1% |  | 85.6% |  | 103% | 97.4% | 87.3% | 90.9% | 101% | 98.6% |
| CCCCCCCCCOc1c(OC)cc(C2CC(=O)Nc3c2c(C)nn3-c2nc3ccccc3[nH]2)cc1OC (stereo not given) | 10.1% | -1.61% (active) | -68.7% (active) | 1.92% (active) | -62.7% (active) | -51.1% (active) | -63.3% (active) | -23% (active) | -1.8% (active) | -11% (active) |  | -47.4% (active) | -29.2% (active) | 4.28% (active) |  | 10% | -53.1% (active) |
| O=C(CCCCCCSc1nc(-c2ccccc2)cc(-c2ccc(Cl)cc2)n1)NO | 15.7% | 8.67% (active) | 21.6% | 41.3% | 0.785% (active) | -19.6% (active) | 25.2% | 45.7% | -25.5% (active) | -13.7% (active) |  | 19.4% | 11.9% | 15.9% | 6.79% (active) | 51.8% | 31.4% |
| COc1ccc(OC)c(-c2c(C#N)c(-c3ccc(Cl)cc3)nc3c2c(-c2ccccc2)nn3-c2ccccc2)c1 | 95.8% | 101% | 101% | 102% | 100% | 108% | 107% | 100% |  | 90.3% |  | 103% | 98.6% | 90.7% | 93.8% | 108% | 99.2% |
| CC1=NOC(=O)/C1=C\c1ccc(O)cc1 | 109% | 98.3% | 99.8% | 106% | 103% | 104% | 103% | 98.3% |  | 104% | 107% | 102% | 102% | 94.6% | 103% | 109% | 101% |
| N#C/C(=C\c1ccc(-c2ccccc2F)o1)c1nc(-c2ccco2)cs1 | 80.3% | 94.2% | 78.2% | 19.6% | 92.6% | 59.9% | 89.6% | 98.5% | 106% | 14.5% |  | 101% | 96.1% | 37.7% | 93% | 67.8% | 63.9% |
| COc1ccc(-c2nc3ccc4[nH]ncc4c3c3c2CCCC3)cc1B(O)O | 47.6% | 56.4% | 90.5% | 74.8% | 14.4% | 35.6% | 94.8% |  | 71.2% | 46.9% | 41.4% | 32.4% | 33.4% | 60.1% | 27% | 69.8% | 42.7% |
| CCCCc1ccc(Nc2ccc(Nc3ccc(CCCC)cc3S(=O)(=O)O)c3c2C(=O)c2ccccc2C3=O)c(S(=O)(=O)O)c1 | 52% | 99.8% | 97.8% | 99.9% | 91.5% | -16.9% (active) | 103% | 102% | 107% | 106% |  | 84.6% | 98.6% | 86.9% | 106% | 117% | 96.9% |
| NC(=O)c1ccc[n+]([C@@H]2O[C@H](COP(=O)([O-])OP(=O)(O)OC[C@H]3O[C@@H](n4cnc5c(N)ncnc54)[C@H](O)[C@@H]3O)[C@@H](O)[C@H]2O)c1 | 97.6% | 96.8% | 107% | 106% | 113% | 109% | 107% | 107% |  | 114% | 95.9% | 104% | 107% | 102% | 94.7% | 100% | 101% |
